Out of some 330,000 compounds screened, about 1,900 (0.58%) were called active. About 4% were inconclusive and are not listed. The list is a sample of the results. Measured potencies and affinities stand elsewhere. A number with no mark means an inactive call. Cut-off read from the data, not from the text of the source: inconclusive = inhibition above about 70% without an active follow-up result; inactive = below that.
assay: M. tuberculosis growth inhibition, HTS (AID 449762);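 note: bacterial growth assessed after seven days of incubation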; conditions: M. tuberculosis H37Rv growth inhibition, 7H9 media; at 25 µM; hits give high values

| SMILES | inhibition [%] |
| --- | --- |
| COc1ccc(C2=Nn3c(nnc3-c3ccccc3Cl)SC2)cc1OC1CCCC1 | 51.6 |
| COc1ccc(C2=Nn3c(nnc3-c3ccccc3OC)SC2)cc1OC1CCCC1 | 63.1 |
| COc1ccccc1OP(=O)(Nc1cccnc1)Oc1ccccc1OC | -4.39 |
| CCN1CCN(Cc2c(OC)ccc3ccccc23)CC1 | 5.17 |
| C[C@H]1COC(=O)[C@H](Cc2ccc(F)cc2)CC/C=C/C[C@@H](CC(=O)N[C@@H](CO)Cc2ccccc2)C(=O)N1 | 7.3 |
| CCOc1ccc(C(=O)NCC(=O)N2CCC(C)CC2)cc1OCC | -0.53 |
| Cc1csc(NC(=O)Nc2cccc(Cl)c2)n1 | -2.56 |
| Fc1ccc(NC(=S)Nc2cccc(Cl)c2)cc1 | 21.8 |
| O=C(OCC(=O)N1CCc2ccccc21)c1cccnc1Cl | -2.8 |
| CSc1ncccc1C(=O)OCC(=O)N1CCc2ccccc21 | -3.03 |
| CC1CCCC(NC(=O)COC(=O)COc2ccc(Br)cc2)C1C (configuration not stated) | 10.5 |
| C/C(=N\NC(N)=S)C12CC3CC(CC(C3)C1)C2 | -3.2 |
| C/C(CCC12CC3CC(CC(C3)C1)C2)=N\NC(N)=S | -13.2 |
| COc1ccc(/C=C/C(=O)N(CC(C)C)C2CCS(=O)(=O)C2)cc1 (configuration not stated) | 3.62 |
| O=C(NCC1CCCO1)C1CC(=O)N(C2CCCCCC2)C1 (configuration not stated) | 5.65 |
| CCOC(=O)CSc1ncc(OC)c(Sc2ccc(Cl)cc2)n1 | 0.98 |
| CCOC(=O)C(C)Sc1ncc(OC)c(Sc2ccc(Cl)cc2)n1 (configuration not stated) | 2.61 |
| CCOc1ccc(NC(=O)c2ccc(OC)cc2)cc1 | -11.8 |
| COc1ccc(NC(=O)c2ccc(-n3cccn3)nc2)cc1 | -16.3 |
| CC1Cc2ccccc2N1C(=O)CN(C)CC(=O)Nc1ccc(F)cc1 (configuration not stated) | -2.83 |
| CC(=O)c1cccc(N(C(=O)c2ccco2)C(C(=O)NC2CCCC2)c2ccccc2F)c1 (configuration not stated) | 3.81 |
| CCCCn1c(N)c(N(CCC(C)C)C(=O)C2CCN(C(=O)c3ccccc3C)CC2)c(=O)[nH]c1=O | -4.26 |
| COc1cc(NC(=O)C2CCCN(S(=O)(=O)c3ccc4[nH]c(=O)ccc4c3)C2)cc(OC)c1 (configuration not stated) | -0.31 |
| NC(=O)c1cc([N+](=O)[O-])ccc1NCc1cccnc1 | -8.59 |
| CCOC(=O)c1ccccc1C(=O)OCC | 7.16 |

| SMILES | inhibition [%] |
| --- | --- |
| Cc1ccc(NC2=C(N3CCCCC3)C(=O)c3ccccc3C2=O)cc1 | -7.72 |
| O=C1C(Nc2ccccc2)=C(N2CCCCC2)C(=O)c2ccccc21 | 30.1 |
| Cc1ccc(CN(C(=O)c2ccco2)C2CCS(=O)(=O)C2)cc1 (configuration not stated) | -3.45 |
| CCCN1C(=O)C2(OCCO2)c2cc(Cl)ccc21 | 3.45 |
| CN(C)c1ccc(N=Nc2ccccc2C(=O)OCC(=O)N2CCCCCC2)cc1 | 11.9 |
| COC(=O)c1ccccc1NC(=O)COC(=O)c1ccccc1N=Nc1ccc(N(C)C)cc1 | 5.14 |
| Clc1ccc(-c2cn3c(n2)SCC3)cc1 | 9.61 |
| CCSc1ncc(/C=N/Nc2ccc([N+](=O)[O-])cc2)n1C | -1.1 |
| CCSc1ncc(/C=N/Nc2ccc(F)cc2)n1C | -4.38 |
| Cc1cc(C(=O)NNC(=O)c2cccc(C(F)(F)F)c2)no1 | -7.27 |
| CCOc1ccc(C(=O)NC(C)(C)CC)cc1 | 26.1 |
| CCCOc1ccc(C(=O)CCN2CCCCC2)cc1 | 23.5 |
| CCOc1ccc(C(=O)CCN2CCCCC2)cc1 | 42.5 |
| Cc1ccc(-c2nc(S(=O)(=O)c3ccc(C)cc3)c(SCC(=O)NCC3CCCO3)o2)cc1 (configuration not stated) | 8.98 |
| CC(=O)c1ccc(NC(=O)CCc2nc3sc4c(c3c(=O)[nH]2)CCCC4)cc1 | 16.8 |
| CC(C)OC(=O)c1ccc(NC(=O)c2cncc(Br)c2)cc1 | 33 |
| COc1ccc(NC(=S)NC(=O)c2cncc(Br)c2)cc1 | -11.5 |
| CCn1cc(Br)c(C(=O)Nc2ccc(OC)cc2)n1 | -0.58 |
| CCn1cc(Br)c(C(=O)NC(=S)Nc2ccc(C(=O)OC)cc2)n1 | 9.85 |
| CN1CCN(CCc2nc3cc(NC(=O)c4ccco4)ccc3n2C)CC1 | 3.05 |
| O=S(=O)(NCCc1cn2ccccc2n1)c1ccc(F)c(C(F)(F)F)c1 | -2.32 |
| CCCOc1ccc(OCCn2nc(C(=O)O)c3ccccc3c2=O)cc1 | 1.16 |
| O=c1[nH]c(=O)n(Cc2ccc(Oc3ccccc3)cc2)cc1Br | 2.82 |
| CCc1nnc(NC(=O)CN2CCN(c3ccccc3F)CC2)s1 | 5.55 |
| CC(C)C(=O)NNC(=O)CN1CCN(c2nc(-c3ccccc3)cs2)CC1 | -10.4 |

| SMILES | inhibition [%] |
| --- | --- |
| CC(=O)Nc1cccc(C(=O)N2CCN(Cc3ccccc3)CC2)c1 | -9.84 |
| CC(=O)NC(CC(=O)c1ccc([N+](=O)[O-])cc1)C(Cl)(Cl)Cl (configuration not stated) | 13.4 |
| Cc1ccc(NCC(=O)c2ccc([N+](=O)[O-])cc2)cc1 | 8.11 |
| CC(C)CC(=O)NC(Nc1ccc([N+](=O)[O-])cc1)C(Cl)(Cl)Cl (configuration not stated) | 4.27 |
| COc1ccc(C(CC(=O)c2ccc(C)cc2)Nc2ccc([N+](=O)[O-])cc2)cc1 (configuration not stated) | 14.3 |
| OC(COc1ccc(Br)cc1)Cn1ccnc1 (configuration not stated) | -0.05 |
| O=C(NN1CCOCC1)c1ccc(Cl)s1 | -0.84 |
| O=C(COC(=O)C1CCC1)Nc1ncc(Cl)cc1Cl | -10.9 |
| COc1ccc(N2CCN(c3ccc(NC(=O)C4CCCCC4)cc3C#N)CC2)cc1 | 7.01 |
| Clc1ccc(CNc2ccc(CNc3ncn[nH]3)cc2)cc1 | 2.69 |
| Cc1cc(C)nc(Nc2ncn[nH]2)n1 | 6.87 |
| CC1C(=O)N2CCCc3cc(NC(=O)C(=O)NCCc4ccc(F)cc4)cc1c32 (configuration not stated) | 39.4 |
| CC(C)c1nnc(NC(=O)CCC(=O)N2CCN(c3ccc(F)cc3)CC2)s1 | 6.66 |
| CC(C)c1nnc(NC(=O)CCC(=O)N2CCN(c3cccc(Cl)c3)CC2)s1 | 25.5 |
| Cc1[nH]ncc1N=Cc1ccc([N+](=O)[O-])cc1 | 1.43 |
| CCOc1ccc(C(=O)CCC(=O)NCC(=O)Nc2c(C)cccc2C)cc1 | 3.97 |
| O=C1CSC2(C(=O)N3CCCc4cccc2c43)N1c1cccc(C(F)(F)F)c1 (configuration not stated) | -2.03 |
| O=S(=O)(c1ccc(N2CC=C(c3ccccc3)CC2)nc1)N1CCCC1 | -10.8 |
| N=C1C(c2nc3ccccc3s2)=C(O)CN1NC(=O)c1c[nH]c2ccccc12 | -0.06 |
| N=C1C(c2nc3ccccc3[nH]2)=C(O)CN1NC(=O)COc1cccc(F)c1 | -2.89 |
| CCN(CC)S(=O)(=O)c1ccc2c(c1)N(CC(=O)N1CCCC1)C(=O)CO2 | -1.21 |
| O=c1oc2ccccc2cc1-c1nc(-c2ccccc2)no1 | 23.8 |
| Cc1cccc(-c2noc(-c3cc4ccccc4oc3=O)n2)c1 | -1.72 |
| COC(=O)c1cn(-c2ccccc2)nc1-c1ccc(OC)c(OC)c1 | 3.81 |
| CC(C)Oc1ccc(C(=O)Nc2ccc(N3CCN(C(=O)c4ccco4)CC3)cc2)cc1 | 0.01 |

| SMILES | inhibition [%] |
| --- | --- |
| O=C(Nc1ccc(OCc2ccccc2)cc1)c1cccs1 | -4.87 |
| Cc1ccc(Nc2nc(N)c([N+](=O)[O-])c(N3CCC(C)CC3)n2)cc1C | -4.24 |
| Cc1cccc(Nc2nc(N)c([N+](=O)[O-])c(N3CCCC(C)C3)n2)c1 (configuration not stated) | 10.2 |
| CC(NC(=O)c1cccnc1)C(c1cccs1)N1CCN(c2ccccc2F)CC1 (configuration not stated) | -3.95 |
| CC(C)(C)c1ccc(Oc2ccc(N)cn2)cc1 | 14.1 |
| O=Cc1ccc(Oc2ccc(F)cc2)nc1 | 0.87 |
| O=C(NCc1ccccc1Cl)c1cnc2n(c1=O)CCS2 | -6.04 |
| Cn1cccc1/C=C1/C(=O)NC(=O)N(Cc2ccc(F)cc2)C1=O | 11.8 |
| Cn1cccc1/C=C1\C(=O)NC(=O)N(Cc2ccccc2)C1=O | 3.31 |
| N=C1C(c2nc3ccccc3s2)=C(O)CN1C1CCCCC1 | 8.1 |
| COC(=O)c1cc(NC(=O)CN(C)C2CCS(=O)(=O)C2)cc(C(=O)OC)c1 (configuration not stated) | -0.88 |
| C/C(=N\Nc1nc(C)cc(-c2ccccc2)n1)c1ccccc1 | 9.83 |
| COc1cc(N/N=C(\C)c2ccc(O)c(C)c2)nc(-c2ccccc2)n1 | 40.1 |
| CC(=O)CC(=O)NC(=NC1CCCCC1)Nc1nc(C)cc(C)n1 | 43.2 |
| Cc1ccc(-n2cccc2C(=O)NS(=O)(=O)c2ccc(C)cc2)cc1 | -6.77 |
| CN(C)P(=NC(=S)c1cccn1C)(N(C)C)N(C)C | 0.74 |
| C#CC(=O)CCC1CCCN1C(=O)OC(C)(C)C (configuration not stated) | 5.07 |
| Cc1ccc(S(=O)(=O)N2CCOCC2)cc1NC(=O)COC(=O)C1(C)CC1(Cl)Cl (configuration not stated) | 11.2 |
| Cc1cc(=O)n2ccsc2n1 | 0.36 |
| Cc1ccn2c(=O)cc(C)nc2c1 | -4.1 |
| CCOC(=O)c1cnn(CCOC(=O)c2ccc(F)cc2)c1NC(=O)c1ccc(F)cc1 | 0.06 |
| CC(=O)OCn1ncc(N2CCOCC2)c(Br)c1=O | -0.34 |

From PubChem BioAssay AID449762 (Southern Research Specialized Biocontainment Screening …, 2010)
